Screening data deposited in PubChem by several laboratories.
Most compounds without a hit are left out; they make up all but 4.5% or so of the library.
PfHsp40 rescue: compounds rescuing yeast from Plasmodium falciparum HSP40 toxicity. S. cerevisiae expressing PfHsp40, growth rescue, ATP luminescence. growth rescue, % at 12.5 µM. AID 504582. 340,000 tested, 0.68% active; in the data active = growth rescue above about 28%, passing the limit was not always enough;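 also: yeast W303a lacking pdr1 and pdr3 grown in galactose medium; growth measured after three days at 30 °C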
PrP UTR inh: inhibition of PrP 5' UTR reporter expression. cell-based PrP 5' UTR mRNA reporter, plate reader. inhibition, % (no concentration beside the values). 340,000 tested, 0.35% active. AID 488862; in the data active = inhibition above about 52%; also: 0 = median of the neutral control wells
PrPC TRFRET: inhibitors of human cell surface prion protein PrPC. TR-FRET read-out. inhibition, % at 13.8 µM. 370,000 tested, 0.43% active. AID 720596; in the data active = inhibition above about 24%; also: 0% = median of the test wells and 100% = reference compound wells
Mtb FBA inh: inhibits M. tuberculosis FBA enzyme; purified M. tuberculosis FBA, fluorescence read-out; 360,000 tested, 2.3% active; inhibition, % at 1 µM;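 also: 0% = vehicle and 100% = reference inhibitor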
Target sequence (P9WQA3 whole entry, looked up): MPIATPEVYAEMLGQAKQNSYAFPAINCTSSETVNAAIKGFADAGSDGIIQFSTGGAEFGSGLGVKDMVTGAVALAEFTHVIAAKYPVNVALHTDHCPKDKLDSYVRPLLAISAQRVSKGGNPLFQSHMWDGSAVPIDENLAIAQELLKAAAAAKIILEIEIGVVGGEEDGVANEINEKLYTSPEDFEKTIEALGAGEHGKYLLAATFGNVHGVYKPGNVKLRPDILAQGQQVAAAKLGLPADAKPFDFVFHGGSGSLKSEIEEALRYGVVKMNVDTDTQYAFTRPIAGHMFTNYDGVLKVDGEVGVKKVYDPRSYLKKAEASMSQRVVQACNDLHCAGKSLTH
BJeLR viability: kills HRASV12-expressing BJeLR cells | BJeLR (HRASV12) viability, CellTiter-Glo ATP luminescence, 48 h | inhibition, % (concentration not given with the values) | 300,000 tested, 0.17% active | AID 1554; in the data active = inhibition above about 50%
GDH-TPI counter-1: GDH-TPI coupled enzyme inhibition counter-screen; GDH-TPI coupled enzyme counterscreen, NADH absorbance; inhibition, % at 4.8 µM; 360,000 tested, 1.2% active; AID 588335; in the data active = inhibition above about 30%;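 also: 0% = DMSO wells and 100% = wells lacking the enzyme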
Mtb FBA inh conf: Mtb FBA inhibition, confirmed | inhibition, % at 1 µM | shares compounds with Mtb FBA inh | AID 651616 | purified M. tuberculosis FBA, fluorescence read-out | 5,600 tested, 78% active;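 also: 0% = vehicle wells and 100% = reference inhibitor wells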
GDH-TPI counter-2: GDH-TPI inhibition counter-screen for FBA inhibitors. shares compounds with Mtb FBA inh. GDH-TPI coupled enzyme counterscreen, fluorescence. inhibition, % at 1 µM. 5,600 tested, 81% active. AID 652141; in the data active = inhibition above about 10%
GDH-TPI DR: GDH-TPI dose response counter-screen for Mtb FBA. shares compounds with Mtb FBA inh. GDH-TPI coupled enzyme assay, fluorescence, artifact counterscreen. IC50, µM. 170 tested, 79% active. AID 652145; call rule not given here
* marks the source's active call; other numbers are inactive results; x = no result shown; + = active, no number. Rule as the data show it, unless noted: active = inhibition above about 27%; inactive = the rest.

SMILES	PfHsp40 rescue	PrP UTR inh	PrPC TRFRET	Mtb FBA inh	BJeLR viability	GDH-TPI counter-1	Mtb FBA inh conf	GDH-TPI counter-2	others
CCOC(=O)/C(C#N)=C/c1c(N2CCN(C)CC2)nc2ccccn2c1=O	0.8	-10.3	-13.7	-5.4	-5.4	14.7	x	x
Fc1cccc2sc(Nc3nc4cc5c(cc4s3)OCO5)nc12	0.2	-68.6	2.7	34.9*	-13.0	18.6	128.0*	93.0*
CCCC1Cc2c(sc3ncnc(N)c23)CO1 (stereo not given)	1.0	-8.5	5.7	27.5*	-23.8	1.9	142.4*	120.9*
COCCCNC(=O)c1cc2c(-c3ccc(Cl)cc3)nn(C)c2s1	0.2	-20.5	-8.0	74.0*	0.1	19.7	76.8*	73.1*
Cc1nc2sc(C(=O)NCc3nccs3)c(N)c2c(C)c1Cl	x	x	2.3	x	x	x	x	x
COc1ccc(OC)c(/C=N/NC(=O)C(O)c2ccccc2)c1 (stereo not given)	2.4	-23.8	-4.3	101.0*	-1.7	14.7	82.5*	62.4*
CC(=O)COc1cc(C)cc2oc(=O)c(C)c(C)c12	0.9	-5.8	-6.7	37.9*	8.8	15.2	+	+
Cc1onc(-c2ccccc2Cl)c1C(=O)OCC(=O)N1CCCCC1	-0.7	-9.5	-6.2	-0.9	x	8.2	x	x
Oc1ccc(-c2cn3ccccc3n2)cc1	0.0	-93.1	-2.2	56.5*	-3.8	16.6	-5.7	-5.2
O=c1cc(-c2ccccc2)[nH]c2nc3ccccc3n12	-0.9	-46.9	0.6	51.3*	9.0	15.5	+	+
COc1cccc(CNC(=O)[C@@H]2CCCN2C(=O)[C@H]2CCCCN2)c1	x	x	2.6	x	x	x	x	x
O=C(O)c1ccc2c(c1)-c1nc3ccccc3n1C2=O	-1.7	-14.5	-2.6	51.4*	-10.5	-0.9	43.6*	36.3*
O=C(CSc1cn[nH]n1)Nc1ccc(O)c(C(=O)O)c1	-0.4	-20.2	2.9	30.9*	2.8	-7.4	2.3	2.4
COC(=O)c1nn(-c2ccc(OC)cc2)c(=O)cc1O	-0.7	-42.3	-1.6	2.3	7.7	-4.2	x	x
CCOc1cc(S(=O)(=O)NC2CC2)c(OCC)cc1-n1cnnn1	-0.8	-19.0	-4.5	33.5*	-2.0	-4.6	183.9*	158.7*
CCOC(=O)c1[nH]c2ccc(OC)cc2c1NC(=O)CN1CCSCC1	-0.4	2.1	1.0	43.9*	x	7.1	67.6*	52.3*
CCOC(=O)Cc1cc(=O)n2[nH]c(C)c(-c3ccc(Cl)cc3)c2n1	0.5	-3.8	2.8	61.5*	-5.2	11.4	155.8*	110.0*
O=S1(=O)c2c(cccc2N2CCC[C@H]2CO)O[C@@H]2CCN1C2	x	x	2.3	x	x	x	x	x
COc1ccc(-c2cc(C(=O)N(C)CC(=O)Nc3cccc(F)c3)c3ccccc3n2)cc1	-1.5	-10.8	1.8	53.8*	-1.9	7.0	114.7*	82.8*
COc1ccc(-n2c(C)cc(C=O)c2C)cc1Cl	-0.7	-9.3	-0.1	1.1	3.6	-0.6	x	x
Nn1c(SCC(=O)Nc2nccs2)nnc1-c1cc(-c2ccc(Cl)cc2)n[nH]1	x	x	-0.5	x	x	x	x	x
O=C(NC1CCCCN(Cc2ccc(Cl)cc2)C1=O)c1ccc(-c2ccccc2)cc1 (stereo not given)	x	x	8.0	x	x	x	x	x
Cc1cccc(/C=N/Nc2cc(N3CCOCC3)nc(N3CCOCC3)n2)c1	-3.3	7.8	-0.2	-1.9	-15.4	29.8	x	x
NC(=O)c1ccsc1NC(=O)COC(=O)c1ccccc1NCc1ccco1	2.2	-30.9	-1.6	59.0*	3.4	-1.9	50.2*	32.1*
CCN1CCSc2ccc(C(=O)NCc3cccc(Br)c3)cc21	-0.2	2.5	3.0	40.1*	0.9	6.2	106.9*	82.3*
SMILES	PfHsp40 rescue	PrP UTR inh	PrPC TRFRET	Mtb FBA inh	BJeLR viability	GDH-TPI counter-1	Mtb FBA inh conf	GDH-TPI counter-2	others
CCc1cc(=O)oc2cc(C)cc(OC(C)C(=O)NCCCN3CCOCC3)c12 (stereo not given)	-0.3	-3.4	-9.9	58.6*	-9.2	3.7	85.1*	59.9*
Cc1[nH]n(-c2ccccc2)c(=O)c1-c1ccccc1	-0.2	-16.8	-1.6	1.2	-0.6	5.1	x	x
COP(=O)(OC)C(Cc1ccccc1)NC(=O)CNC(=O)OCc1ccccc1 (stereo not given)	x	x	2.3	x	x	x	x	x
O=C(O)CN(c1ccc2c(c1)OCCO2)S(=O)(=O)c1ccccc1	-0.2	-29.5	-5.4	17.4	0.1	3.1	x	x
Cc1ccc(S(=O)(=O)N2CCCC2c2cccc3[nH]cc(C)c23)cc1 (stereo not given)	x	x	-0.5	x	x	x	x	x
Oc1ccc(Cl)cc1C=Nc1ccc2c3c(cccc13)CC2	-0.9	-57.5	7.3	51.5*	1.4	17.3	34.7*	18.8*
Cc1ccccc1NC(=O)C1CCCN(S(=O)(=O)c2ccc3c(c2)C(C)(C)C(=O)N3C)C1 (stereo not given)	2.2	-10.9	11.7	-0.4	5.1	-13.9	x	x
Cc1nc(N)nc(N/N=C/c2ccccc2)n1	-0.3	-10.1	8.0	-5.0	-6.3	12.3	x	x
COc1cccc(NC(=O)Nc2nc3ncccn3c2-c2ccc(F)c(F)c2)c1	x	x	6.8	x	x	x	x	x
COC1CC(C)C(OC)c2cc(O)cc(c2O)NC(=O)C(C)=CC=CC(C)C(OC(N)=O)C(C)=CC(C)C1OC (stereo not given)	0.3	30.4	1.4	5.0	x	6.9	x	x
CC(=O)Nc1ccc2c(c1)nc1n2CCN(C(C)c2ccccc2)C1 (stereo not given)	-0.6	-14.3	-0.9	69.1*	-8.6	0.6	82.6*	72.0*
CCc1ccc(OCC(=O)Nc2ccc(-c3cc4ccccc4oc3=O)c(OC)c2)cc1	-1.1	-101.3	2.6	37.2*	-1.1	12.2	63.9*	45.8*
O=C(Nc1ccc(F)cc1)OCCN1C(=O)CCC12CCC(c1ccc(Cl)cc1)CC2 (stereo not given)	x	x	7.3	x	x	x	x	x
COCCNC(=O)C[C@H]1CC[C@H]2[C@@H](COc3ccc(NS(=O)(=O)c4ccc(Cl)cc4)cc3C(=O)N2C)O1	x	x	6.0	x	x	x	x	x
Fc1ccc(C2=NN(c3ccccc3)C(c3ccco3)C2)cc1 (stereo not given)	3.5	-2.9	-6.1	47.6*	-0.9	2.2	60.3*	47.8*
O=C(O)CN(c1ccccn1)S(=O)(=O)c1ccc(Cl)cc1	-1.0	-7.5	4.3	35.1*	-0.9	11.2	39.2*	36.1*
NC(=O)c1ccc2nc(-c3ccccc3)c(-c3ccccc3)nc2c1	0.6	-26.2	-0.8	14.6	3.1	23.0	x	x
